Data: PubChem BioAssay (NCI)
“And” between values parts separate entries of the source, which are not always exact repeats. Identical values can stand only once. Compounds without any hit were thinned out: in the full panel of roughly 79,000, 15% have a hit. Some compounds were tested as several samples or in several runs, with calls that do not always agree. The source made the active and inactive calls. Rule as the data show it: active = growth inhibition above about 70%; inactive = the rest.

Key:
[1] = NCI Yeast Anticancer Drug Screen. Data for the rad52 strain (AID 147);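 also: 0% = growth of vehicle-treated control cultures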; details: S. cerevisiae rad52 mutant growth inhibition, stronger effect = higher value
In short: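 DNA repair-defective yeast; compound exposure; growth scored against vehicle controls.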

[2] = NCI Yeast Anticancer Drug Screen. Data for the wt1 strain (AID 149);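 also: 0% = growth of vehicle-treated wt1 cultures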; details: S. cerevisiae wt1 strain (SPY 50644) growth inhibition, stronger effect = higher value
In short: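 Using yeast strain wt1, compound-induced growth inhibition was determined against vehicle-treated cultures.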

[3] = NCI Yeast Anticancer Drug Screen. Data for the rad50EPP+ strain (AID 151);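 also: 0% = growth of vehicle-treated control cultures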; details: S. cerevisiae rad50 mutant strain, stronger effect = higher value
In short: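 rad50EPP+ yeast treated with test compounds. Readout: growth vs vehicle control.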

[4] = NCI Yeast Anticancer Drug Screen. Data for the mgt1 strain (AID 153); details: S. cerevisiae mgt1 mutant growth inhibition, stronger effect = higher value
In short: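 Growth inhibition relative to vehicle controls was scored for the mgt1 yeast strain after compound exposure.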

[5] = NCI Yeast Anticancer Drug Screen. Data for the rad50 strain (AID 155);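 also: 0% = growth of vehicle-only cultures of the same strain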; details: S. cerevisiae rad50 strain growth inhibition, stronger effect = higher value
In short: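 Relative growth inhibition (compound vs vehicle) was measured in yeast with a defined repair-gene alteration.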

[6] = NCI Yeast Anticancer Drug Screen. Data for the mec2-1 strain (AID 157); details: S. cerevisiae mec2-1 strain, stronger effect = higher value
In short: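 Growth inhibition is read against vehicle-treated controls after compound exposure of the mec2-1 yeast strain, which is defective in DNA damage repair or cell cycle control.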

[7] = NCI Yeast Anticancer Drug Screen. Data for the rad14 strain (AID 159);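 also: 0% = growth of vehicle-treated control cultures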; details: S. cerevisiae rad14 strain growth inhibition, stronger effect = higher value
In short: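 Screen for anticancer potential: a yeast strain altered in DNA damage repair is grown with compound, and reduced growth is quantified against vehicle controls.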

[8] = NCI Yeast Anticancer Drug Screen. Data for the sgs1 mgt1 strain (AID 161);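 also: 0% = growth of cultures given vehicle only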; details: S. cerevisiae sgs1 mgt1 strain, stronger effect = higher value
In short: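 Yeast cells carrying a defined DNA-repair defect were exposed to test compounds. Growth inhibition was measured relative to vehicle-treated controls.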

[9] = NCI Yeast Anticancer Drug Screen. Data for the CLN2oe strain (AID 163);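 also: 0% = growth of vehicle-only control cultures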; details: S. cerevisiae CLN2oe strain, stronger effect = higher value
In short: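 Compound-treated yeast; growth vs vehicle ctrl = % inhibition. Genetically altered strain (cell-cycle control).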

[10] = NCI Yeast Anticancer Drug Screen. Data for the cln2 rad14 strain (AID 165);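 also: 0% = growth equal to vehicle treated cultures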; details: S. cerevisiae cln2 rad14 strain, stronger effect = higher value
In short: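 Growth inhibition, relative to vehicle-treated controls, is the read-out. The test organism is a yeast strain with defined genetic alterations, cln2 rad14.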

[11] = NCI Yeast Anticancer Drug Screen. Data for the bub3 strain (AID 167); details: S. cerevisiae bub3 mutant strain, stronger effect = higher value
In short: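 Screening used yeast with an engineered genetic alteration affecting cell cycle control. Compound-exposed cultures were compared with vehicle cultures, and reduced growth was taken as inhibition.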

[12] = NCI Yeast Anticancer Drug Screen. Data for the wt2 strain (AID 169);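 also: 0% = growth of vehicle-treated yeast cultures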; details: S. cerevisiae wt2 strain growth inhibition, stronger effect = higher value
In short: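 Compound exposure of yeast; growth compared with vehicle controls; inhibition reported.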

[13] = NCI Yeast Anticancer Drug Screen. Data for the mlh1 strain (AID 171);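 also: 0% = growth of vehicle-treated control cultures of the same strain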; details: S. cerevisiae mlh1 strain growth inhibition, stronger effect = higher value
In short: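 Compounds are applied to a genetically altered yeast strain, and its growth is compared with that of vehicle-treated cultures to give percent inhibition.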

[14] = NCI Yeast Anticancer Drug Screen. Data for the sgs1 strain (AID 173);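 also: 0% = growth of vehicle-only control cultures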; details: S. cerevisiae sgs1 mutant, stronger effect = higher value
In short: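 Compounds applied to genetically altered yeast; growth compared with vehicle-treated cultures to give % inhibition.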

[15] = NCI Yeast Anticancer Drug Screen. Data for the mlh1 rad18 strain (AID 175); details: S. cerevisiae mlh1 rad18 strain growth inhibition, stronger effect = higher value
In short: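 Cells of a genetically altered yeast strain, deficient in DNA damage repair, were treated with compound. Their growth was then compared with that of vehicle-treated cultures to give inhibition.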

[16] = NCI Yeast Anticancer Drug Screen. Data for the rad18 strain (AID 177); details: S. cerevisiae rad18 mutant growth inhibition, stronger effect = higher value
In short: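 Compounds are applied to a repair-deficient yeast strain, and growth is compared with that of vehicle-treated cultures to give percent inhibition.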

[17] = at 5.0 µM (retest, dose inferred, filed as 0.5)
[18] = at 50.0 µM (retest, dose inferred, filed as 5.0)

Measured: growth inhibition

CC1=CC(=C(c2ccc(N)cc2)c2ccc(N)cc2)C=CC1=N
active: [1]; at 100.0 µM 91% | [4]; at 100.0 µM 76% | [5]; at 100.0 µM 82% | [6]; [18] 89% and 80% | [6]; at 100.0 µM 73% | [7]; at 100.0 µM 74% | [9]; at 100.0 µM 78% | [11]; [18] 90% and 76% | [11]; at 100.0 µM 88% | [12]; at 100.0 µM 94% | [13]; at 100.0 µM 81% | [14]; at 100.0 µM 77% | [16]; at 100.0 µM 81%
inactive: [1]; at 1.2 µM 20% | [1]; at 3.7 µM 49% | [1]; at 11.0 µM 47% | [1]; at 33.0 µM 32% | [2]; at 1.2 µM 0% | [2]; at 3.7 µM -1% | [2]; at 11.0 µM 7% | [2]; at 33.0 µM 2% | [2]; at 100.0 µM 19% | [3]; at 1.2 µM 15% | [3]; at 3.7 µM 22% | [3]; at 11.0 µM 20% | [3]; at 33.0 µM 29% | [3]; at 100.0 µM 51% | [4]; at 1.2 µM -9% | [4]; at 3.7 µM 1% | [4]; at 11.0 µM -8% | [4]; at 33.0 µM 4% | [5]; at 1.2 µM -2% | [5]; at 3.7 µM 17% | [5]; [17] 21% and 1% | [5]; at 11.0 µM 17% | [5]; at 33.0 µM 7% | [5]; at 50.0 µM 32.7% and 35.3% | [6]; at 1.2 µM 7% | [6]; at 3.7 µM 2% | [6]; [17] 14% and -7% | [6]; at 11.0 µM -1% | [6]; at 33.0 µM -6% | [6]; at 50.0 µM 58.7% and 12.3% | [7]; at 1.2 µM -9% | [7]; at 3.7 µM 0% | [7]; at 11.0 µM -4% | [7]; at 33.0 µM -4% | [8]; [17] 15% and 2% | [8]; [18] 30% and 50% | [8]; at 50.0 µM 59.5% and 48.1% | [9]; at 1.2 µM 22% | [9]; at 3.7 µM 43% | [9]; at 11.0 µM 39% | [9]; at 33.0 µM 23% | [10]; [17] 1% and -1% | [10]; [18] 42% and 61% | [10]; at 50.0 µM 34% and -84.5% | [11]; at 1.2 µM -12% | [11]; at 3.7 µM 8% | [11]; [17] 18% and -1% | [11]; at 11.0 µM 8% | [11]; at 33.0 µM 12% | [11]; at 50.0 µM 58.8% and 24.9% | [12]; at 1.2 µM -18% | [12]; at 3.7 µM -13% | [12]; at 11.0 µM -12% | [12]; at 33.0 µM -6% | [13]; at 1.2 µM 1% | [13]; at 3.7 µM -4% | [13]; at 11.0 µM 1% | [13]; at 33.0 µM -3% | [14]; at 1.2 µM 11% | [14]; at 3.7 µM 18% | [14]; at 11.0 µM 4% | [14]; at 33.0 µM 11% | [15]; [17] 9% and -3% | [15]; at 50.0 µM 66% and 61.9% | [16]; at 1.2 µM 6% | [16]; at 3.7 µM 4% | [16]; at 11.0 µM -22% | [16]; at 33.0 µM 9%
54% (inactive) and 75% (active): [15]; [18]
38% (inactive) and 93% (active): [5]; [18]
